Screening data (PubChem)
Vaccinia Venus – inhibitors of vaccinia virus (Venus reporter). Vaccinia virus Venus reporter expression, fluorescence. Potency, µM (series often up to 36.5 µM), for the others: at the top dose activity change, negative = inhibition, actives largely listed as inhibitors. 330,000 compounds, 0.46% hits. AID 720580; calls by dose curve; tested in A549 cells; further: potency means the concentration at half of the fitted maximal effect; nearly all actives have a fitted effect of over 30% in size
HCMV antiviral – human cytomegalovirus inhibition; 410,000 compounds, 4.5% hits; HFF cells, HCMV-luciferase reporter, 72 h; hits give low values; activity change, negative = inhibition, % at 57.5 µM; in the data active means activity change below about -60%; inconclusive means no clear call, values can overlap the other calls; inactive means above about -39%
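Two compound doses tested in HFFs infected with HCMV-luciferase, MOI 1 PFU/cell, 72 h at 37C. Lysate luminescence read with OneGlo; data normalized against buffer-only and 10uM Salinomycin inhibitor controls.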
Lassa entry inh – Lassa virus entry inhibition; Lassa virus pseudotype entry inhibition, cell reporter; Potency, µM (titrated, usually from 37.9 µM), for the others: at the top dose activity change, negative = inhibition, usual class: inhibitors; 300,000 compounds, 1.2% hits; AID 540256; calls by dose curve; tested in HEK293 cells; further: potency means the concentration at half of the fitted maximal effect; nearly all actives have a fitted effect of over 50% in size
FMDV antiviral – blocks foot and mouth disease virus; Potency, µM (highest dose often 57.9 µM), without a hit: top-dose activity change, negative = inhibition, most hits filed as inhibitors; 410,000 compounds, 1.2% hits; FMDV antiviral cell-based qHTS; AID 1159524; calls by dose curve; tested in HEK293T cells; further: read-out not given here; potency means the concentration at half of the fitted maximal effect; nearly all actives have a fitted effect of over 45% in size
VACV mCherry inh – inhibitors of vaccinia virus infection (mCherry reporter signal); Vaccinia virus mCherry reporter infection, fluorescence; Potency, µM (top dose mostly 36.5 µM), for the others: at the highest dose activity change, negative = inhibition, usual class: inhibitors; 310,000 compounds, 0.63% hits; calls by dose curve; tested in A549 cells; further: potency means the concentration at half of the fitted maximal effect; nearly all actives have a fitted effect of over 35% in size
MARV entry inh – blocks Marburg virus binding to or entry into cells; Marburg virus pseudotyped entry inhibition, cell reporter; Potency, µM (top dose mostly 37.8 µM), for inactives: at the highest dose activity change, negative = inhibition, most hits filed as inhibitors; 300,000 compounds, 1.8% hits; AID 540276; calls by dose curve; tested in HEK293 cells; further: potency means the concentration at half of the fitted maximal effect
* marks the source's active call; other numbers are inactive results; i = inactive; ? = inconclusive; . = not tested or not shown; + = active, no number; ! = repeats disagree; [ ] = another dose, or the depositor's remark. Sampled rows, rich in hits. Any-hit rate of the full collection: about 6.5%. On the % scale 0 is the no-effect control and ±100 the full control effect.

SMILES	Vaccinia Venus	HCMV antiviral	Lassa entry inh	FMDV antiviral	VACV mCherry inh	MARV entry inh
Cc1ccc([C@@H]2CC(=O)[C@@H]3CN(S(=O)(=O)c4ccccc4C)[C@H](c4ccc(Cl)cc4)C[C@@H]3N2S(=O)(=O)c2ccc(C)cc2)cc1	-29%	-94*	.	?	-22%	.
COc1ccc(/C=N/Nc2nccnc2Cl)cc1	-7%	108	8.2µM*	.	-13%	?
CCn1c(C(=O)NCc2ccccc2C)cc2oc3ccccc3c21	17%	-82*	.	-6%	?	?
CCCCCNC(=O)C(=O)C(=O)c1cc(OC)c(OC)c(OC)c1	.	18	.	.	.	.
C=CCc1ccccc1OCC(O)CN1CCN(c2ccccc2OC)CC1 (stereo unspecified)	-13%	-64*!	?	?	?	?
O=c1c2ccccc2nc(SCc2cn3ccsc3n2)n1-c1ccc(F)cc1	?	-77*	11µM*	?	.	?
COc1ccc(N2CCN(C(=O)c3cc(NC(C)=O)c4c(c3)ncn4CCc3ccccn3)CC2)cc1	-5%	.	.	-3%	i	.
CC(C)CC[n+]1ccccc1/C=C/c1ccc(N(C)C)cc1	i	-102*	?	?	i	?
Cc1ccc(N(C(=O)CCC(=O)Nc2nccs2)C(C(=O)NC(C)(C)C)c2ccc(O)cc2)cc1 (stereo unspecified)	-7%	?	-15%[46.1 µM]	-17%	i	8.9µM*
CC(=O)c1ccc(N2CCN(C(=O)c3cc(S(=O)(=O)N4CCCCCC4)cn3C)CC2)cc1	-14%	4	-2%[46.1 µM]	-21%	-2%	.
CCOc1cccc(CNCCO)c1OCc1ccc(Cl)cc1	-14%	?	-26%	?	-6%	?
O=C(CN1C(=O)CCC1=O)Nc1nc(-c2ccc3ccccc3c2)cs1	.	?	.	44%	.	.
CN(C)S(=O)(=O)c1cccc(NC(=O)CNc2cccc(S(=O)(=O)N3CCCCC3)c2)c1	?	-81*	.	-6%	?	.
O=C(N/N=C/c1ccc(-c2cccc(C(F)(F)F)c2)o1)c1ccccc1Br	-26%	-62*	?	.	-28%	5%
Cc1ccc(CNC(=O)CN2c3cccc4cccc(c34)S2(=O)=O)cc1	.	-1	.	-15%	.	.
CC(=O)c1cn(CC(=O)Nc2cccc(C)c2C)c2ccccc12	-26%	-70*	-26%	?	-19%	?
Cn1cnc([N+](=O)[O-])c1S(=O)(=O)Nc1ccccc1	-22%	121	-14%[46.1 µM]	22µM*	i	0%[46.1 µM]
CCOC(=O)/C(=N/Nc1ccc(C)cc1)S(=O)(=O)c1ccc(Cl)cc1	-3%	52	7%	53%	i	?
Cn1nc(C(F)(F)F)c(/C=N/OC(=O)c2ccccc2)c1Cl	.	20	-1%	-2%	.	12%
CC1=NN(c2ccccc2)C(=O)/C1=C\c1cc(C)n(-c2cccnc2)c1C	-6%	-73*	?	9%	i	7%
COc1cc(/C=C2/C(=O)NN(c3ccc(C)c(Cl)c3)C2=O)cc([N+](=O)[O-])c1O	.	-30	.	-27%	.	.
CCOC(=O)C1=C[C@@H](C2CCCCC2)N(S(=O)(=O)c2ccc([N+](=O)[O-])cc2)[C@H]1c1ccccc1	-1%	-77*	.	?	13%	.
O=[N+]([O-])c1ccc2c(c1)Cc1cc(F)ccc1-2	2%	-94*	2%[46.1 µM]	-5%	-3%	2%[46.1 µM]
O=C(CCN1C(=O)c2ccccc2C1=O)Nc1sc2c(c1C(=O)NCC1CCCO1)CCC2 (stereo unspecified)	-11%	-32	?	-12%	-14%	22%
Cc1ccc(-n2nc(C(=O)N3CCN(c4cc(Cl)ccc4C)CC3)c3c4ccccc4n(C)c3c2=O)cc1	0%	5	5%[46.1 µM]	-28%	-1%	-1%[46.1 µM]
SMILES	Vaccinia Venus	HCMV antiviral	Lassa entry inh	FMDV antiviral	VACV mCherry inh	MARV entry inh
CC(C)(CO)NCc1cccc(OCc2ccc(Cl)cc2)c1	-26%	?	?	-7%	-17%	?
O=C(Nc1ccc(Br)cn1)c1ccc(Br)s1	-23%	-99*	?	1%	-23%	?
Cc1ccc(-c2csc(NC(=O)C3CC(=O)N(c4ccc5c(c4)OCCO5)C3)n2)o1 (stereo unspecified)	-18%	.	.	.	-4%	.
O=C(COC(=O)C1CC1)Nc1ccc2c(c1)OCO2	9%	-98*	18%	68%	4%	?
Cc1[nH]n(-c2ccc(Br)cc2)c(=O)c1/C=N/NC(=O)c1ccccc1	.	-98*	.	-5%	.	.
O=C(Nc1ccc(OC(=O)N2CCCCC2)cc1)N1CCOCC1	-4%	+	?	?	-21%	?
COC(=O)C1=C(C)NC(C)=C(C(=O)OC)C1C(=O)OCC(=O)N1CCCCC1C (stereo unspecified)	-15%	-1	13%[46.1 µM]	3%	0%	2%
COc1cccc(C2(CC(=O)N3CCN(c4ccccc4O)CC3)CC(=O)N(C3CCCC3)C2=O)c1 (stereo unspecified)	-24%	.	.	30%	-3%	.
COc1ccc(C2=C/C(=C\c3cccc(OC(C)=O)c3)C(=O)O2)cc1	.	-65*	7%	4%	.	-1%
CCN(CC)S(=O)(=O)c1ccc2[nH]cc(C(=O)NCCC3=CCCCC3)c(=O)c2c1	?	-83*	1.3µM*	14µM*	.	11µM*
CC(=O)c1cccc(Nc2nc(-c3cccc([N+](=O)[O-])c3)cs2)c1	-22%	26	?	-16%	?	?
CCCCN(CCCC)Cc1cc(=O)oc2ccccc12	-1%	-5	.	-8%	39%	.
CCC(C)NC(=O)CSc1nc2cc3c(cc2c(=O)n1CCCCCC(=O)NCc1ccc(OC)cc1)OCO3 (stereo unspecified)	-2%	28	15%[46.1 µM]	-3%	-12%	.
CCOC(=O)c1cccc(Nc2ncnc3ccccc23)c1	?	3	-22%	40µM*	.	?
Cc1ccccc1NC(=O)c1nc(S(C)(=O)=O)ncc1N(Cc1ccco1)Cc1sccc1C	-19%	-20	?	-23%	-27%	?
Nc1cccc(O)c1	-16%	-1	.	-13%	-23%	.
COc1ccc(C(=O)/C=C/C(=O)N(Cc2ccc3c(c2)OCO3)C(C(=O)NC2CCCCC2)c2ccncc2)c(O)c1 (stereo unspecified)	?	?	?	-10%	?	?
COc1ccc2c(c1OC)C(=O)N1c3ccccc3C(=O)N(Cc3ccco3)C21 (stereo unspecified)	-8%	.	.	.	-1%	.
Cc1cccc(N2CCN(c3ncnc4onc(C)c34)CC2C)c1 (stereo unspecified)	-13%[7.34 µM]	-100*	?	3.2µM*	-10%[7.34 µM]	.
CCn1cc(C(=O)N(C)c2cc(C)ccc2OC)c2cc(OC)c(OC)cc2c1=O	.	.	.	-20%	.	.
COc1cccc(-c2nnc(SCC(=O)N3CCCC3=O)n2-c2ccccc2)c1	-12%	0	16%	.	i	3%
Cc1ccc(CCC(=O)Nc2ncc(Cc3cccc(Cl)c3Cl)s2)o1	?	-64*	?	-21%	?	?
CNc1nc(Oc2cccc(F)c2)c2sccc2n1	0%	-29	.	-9%	29%	.
Cc1ccccc1C(=O)Nc1c(C(=O)N(CCN(C)C)Cc2ccco2)oc2ccccc12	.	-30	.	-3%	.	.
